Laboratory results reported in paper PMC8769072, “Proteome‐scale mapping of binding sites in the unstructured regions of the human proteome” (Molecular Systems Biology, 2022).

ZMYND11 480-602, Q15326, sequence (Q15326 480-602): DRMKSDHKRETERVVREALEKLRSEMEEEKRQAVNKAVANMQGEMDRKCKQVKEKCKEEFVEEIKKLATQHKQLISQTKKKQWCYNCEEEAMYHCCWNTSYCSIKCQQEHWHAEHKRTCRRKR
YES1 90-152, P07947, sequence (P07947 90-152): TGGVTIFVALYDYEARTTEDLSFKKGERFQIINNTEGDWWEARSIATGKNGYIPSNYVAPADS

Row | Binder | selected by phage display (ZMYND11 480-602, Q15326) | selected by phage display (YES1 90-152, P07947)
1 | MPNLARMPSTTAISSN [SLAIN1, Q8ND83] | confidence 2 (active) | –
2 | SMHRDGPPLLENAHSS [SOS1, Q07889] | confidence 2 (active) | –
3 | MPQLDAAGDRLELRSE [C2orf81, A6NN90] | confidence 2 (active) | –
4 | NQEQPTTLSMPLLMVS [ENO4, A6NNW6] | confidence 2 (active) | –
5 | ENPPSYYSIFNYGRTP [TMEM171, Q8WVE6] | confidence 3 (active) | –
6 | SAISEVTQPPSYEDAV [MYOCD, Q8IZQ8] | confidence 3 (active) | –
7 | QQTPPKLTAYLPAMSE [PDPK1, O15530] | confidence 2 (active) | –
8 | QMPRLVAEESNRGSTT [MORC4, Q8TE76] | confidence 3 (active) | –
9 | IQSIPLPPTTHTRLPA [TSHZ1, Q6ZSZ6] | – | confidence 2 (active)
10 | EGIPVLEAQNGKLEVV [ATAD2B, Q9ULI0] | confidence 2 (active) | –
11 | SLQNPPVLIAQPDHSY [SEC16A, O15027] | confidence 2 (active) | –
12 | PPMPQLTPQIPLTGFV [ABI1, Q8IZP0] | confidence 2 (active) | –
13 | GMPALESVTIGDDIWD [TDRD5, Q8NAT2] | confidence 2 (active) | –
14 | ELEMPVLKSSLALGLE [PPP1R35, Q8TAP8] | confidence 4 (active) | –
15 | NESENSRSMPKLEIFE [ZNF165, P49910] | confidence 3 (active) | –
16 | GMLEMPDLRDGSNVIV [DSG1, Q02413] | confidence 3 (active) | –
17 | TPPVQGLEPPVLEAME [I3L1I5] | confidence 4 (active) | –
18 | HSTGEQPPQLSLATRV [LPIN1, Q14693] | confidence 3 (active) | –
19 | DSINPPALVHVHMQGQ [ZSCAN4, Q8NAM6] | confidence 3 (active) | –
20 | QFHPTPPPLQHYTLED [CBFA2T2, O43439] | confidence 2 (active) | –

Row | Binder | selected by phage display (ZMYND11 480-602, Q15326) | selected by phage display (YES1 90-152, P07947)
21 | SELKTMPNLQPISALP | confidence 4 (active) | –
22 | MPVLESSSWPASKGLG [NSD1, Q96L73] | confidence 3 (active) | –
23 | NLEVKSLRALPATPAL [PDE4DIP, Q5VU43] | – | confidence 2 (active)
24 | MPELERSQYPMEWGKT [SGMS1, Q86VZ5] | confidence 2 (active) | –
25 | FERENEGMPSLIAESN [ARID4A, P29374] | confidence 2 (active) | –
26 | EVEASMPQLWAGDSEG [ZNF484, Q5JVG2] | confidence 2 (active) | –
27 | VPVLEPQLPGSVFDPI [BRD4, O60885] | confidence 2 (active) | –
28 | EQALPPHLEPAWPQGL [HOMEZ, Q8IX15] | confidence 4 (active) | –
29 | DMPELFPSKTAHVTDQ [ETAA1, Q9NY74] | confidence 2 (active) | –
30 | QGSGPGEVLPPLLQLE [AATK, Q6ZMQ8] | confidence 2 (active) | –
31 | SPPTLAPATASPPTTA [MLXIPL, Q9NP71] | confidence 2 (active) | –
32 | LISDLDEGPPVLTPVE [ZHX1, Q9UKY1] | confidence 4 (active) | –
33 | MVVSMPNLQDIAMPEL [DENND3, A2RUS2] | confidence 3 (active) | –
34 | EPEYPREPPRLEPQPY [UBN2, Q6ZU65] | confidence 2 (active) | –
35 | VDFDPSTPPKLMPFSN [LZTS1, Q9Y250] | confidence 2 (active) | –
36 | QLLMPTLESETEAAVP [PPRC1, Q5VV67] | confidence 4 (active) | –
37 | AVFPDDMPTLSALPWE [KMT2A, Q03164] | confidence 3 (active) | –
38 | EEETKEMPKLQAELAD [ZBTB38, Q8NAP3] | confidence 4 (active) | –
39 | DSRDQMPVLEKAIDLP | confidence 2 (active) | –
